Screens from PubChem.
POLB inh – qHTS Assay for Inhibitors of DNA Polymerase Beta | Pol beta primer extension/strand displacement, fluorescence kinetic | AID 485314, 2010 | hit rate 1.3% among 340,000 | Potency, µM (highest dose often 114 µM), for the others: at the top dose activity change, negative = inhibition, usual class: inhibitors | P06746; also: potency is read from the fitted curve at half-maximal effect; % is scaled to controls: 0 for no effect and ±100 for the full control effect
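Homogeneous kinetic assay of primer extension and strand displacement by 10 nM Pol beta, preincubated 15 min at room temperature with compound before 50 nM substrate (final) was added. Read at 0 and 10 min; four-parameter Hill fit.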
WRN inhibitor – qHTS for Inhibitors of WRN Helicase | WRN helicase unwinding, fluorescent forked duplex, kinetic | Potency, µM (series often up to 114 µM), inactives show at the top dose activity change, negative = inhibition, most hits filed as inhibitors | hit rate 0.46% among 360,000 | AID 651768, 2012; also: potency is read from the fitted curve at half-maximal effect; % is scaled to controls: 0 for no effect and ±100 for the full control effect; nearly all actives have a fitted effect of over 55% in size
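Kinetic red-fluorescence monitoring (525/598 nm) tracks WRN helicase activity after 100 nM fluorophore-quencher forked duplex and 2 mM ATP are added to 20 nM enzyme pretreated 15 min at room temperature with compound.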
Pol iota inh – qHTS for Inhibitors of Polymerase Iota | Pol iota fluorescent replication assay, 10 min | Potency, µM (doses to about 115 µM), for inactives: at the top dose activity, negative = inhibition, most hits filed as inhibitors | hit rate 1% among 390,000 | AID 588590, 2011; also: potency is read from the fitted curve at half-maximal effect
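Pol iota at 10 nM preincubated 15 min with compounds at room temperature; reaction started with fluorescent substrate, 50 nM final. Fluorescence read kinetically at 0 and 10 min; buffer-only wells as negative control.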
POLH inh – qHTS for Inhibitors of Polymerase Eta. DNA polymerase eta (Homo sapiens), Q9Y253. recombinant Pol eta, fluorescent DNA replication assay. Potency, µM (top dose mostly 114 µM), for inactives: at the highest dose activity change, negative = inhibition, usual class: inhibitors. hit rate 1.2% among 390,000. AID 588591, 2011; also: potency is read from the fitted curve at half-maximal effect; % is scaled to controls: 0 for no effect and ±100 for the full control effect
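Pol eta at 10 nM preincubated with compounds 15 min at room temperature; reaction started with fluorescent substrate (50 nM final) and read kinetically at 0 and 10 min.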
POLK inh – qHTS for Inhibitors of Polymerase Kappa | DNA polymerase kappa (Homo sapiens), Q9UBT6 | purified Pol kappa, fluorescent DNA synthesis assay, 10 min | Potency, µM (doses to about 107 µM), for the others: top-dose activity, negative = inhibition, hits mostly inhibitors | hit rate 0.53% among 400,000; also: potency is read from the fitted curve at half-maximal effect; % is scaled to controls: 0 for no effect and ±100 for the full control effect
Target sequence (Q9UBT6 whole entry, looked up): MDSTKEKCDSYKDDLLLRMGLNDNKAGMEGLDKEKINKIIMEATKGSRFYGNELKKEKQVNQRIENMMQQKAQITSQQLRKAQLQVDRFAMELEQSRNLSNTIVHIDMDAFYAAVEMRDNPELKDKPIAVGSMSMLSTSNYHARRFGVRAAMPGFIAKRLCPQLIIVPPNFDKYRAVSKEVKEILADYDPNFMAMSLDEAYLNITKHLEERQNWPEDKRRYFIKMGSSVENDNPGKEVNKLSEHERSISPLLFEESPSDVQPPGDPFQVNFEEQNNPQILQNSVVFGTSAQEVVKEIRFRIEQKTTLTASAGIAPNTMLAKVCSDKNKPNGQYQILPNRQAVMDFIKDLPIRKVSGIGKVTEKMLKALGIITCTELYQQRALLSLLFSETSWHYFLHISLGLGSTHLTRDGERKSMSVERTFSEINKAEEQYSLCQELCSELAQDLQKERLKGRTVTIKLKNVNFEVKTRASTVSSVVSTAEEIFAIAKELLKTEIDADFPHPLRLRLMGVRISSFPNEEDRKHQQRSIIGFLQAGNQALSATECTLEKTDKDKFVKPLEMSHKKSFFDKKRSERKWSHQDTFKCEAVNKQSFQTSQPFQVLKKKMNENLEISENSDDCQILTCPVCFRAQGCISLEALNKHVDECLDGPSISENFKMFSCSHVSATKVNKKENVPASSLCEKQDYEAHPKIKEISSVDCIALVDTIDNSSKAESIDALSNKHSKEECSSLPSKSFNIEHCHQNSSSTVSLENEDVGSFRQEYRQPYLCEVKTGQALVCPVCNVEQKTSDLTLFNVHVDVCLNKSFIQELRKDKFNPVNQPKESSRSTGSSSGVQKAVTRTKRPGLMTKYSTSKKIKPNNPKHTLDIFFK
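Inhibition of 10 nM Pol kappa is measured by a fluorescent read-out at 0 and 10 min following addition of 50 nM substrate (final), with a 15-min room-temperature compound preincubation.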
PI5P4Ka inh – qHTS for Inhibitors of phosphatidylinositol 5-phosphate 4-kinase (PI5P4K); max response, %; AID 652105, 2013; hit rate 1.2% among 330,000; Phosphatidylinositol 5-phosphate 4-kinase type-2 alpha (Homo sapiens), P48426; PI5P4Kalpha enzyme, ADP-Glo luminescence, 60 min; active compounds read low; active = max response of -50% or lower; inconclusive = between -30% and -50%; inactive = -30% or higher; also: value at the top dose of about 77 µM; % is scaled to controls: 0 for no effect and ±100 for the full control effect
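Single end-point luminescence (ADP-Glo) quantified ADP from PI5P4Kalpha turnover; ATP 5 microM final, 1 h at RT, 0.1% CHAPS and 0.28 mM EGTA in HEPES pH 7.4.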
* hit, by the source's call; ? = inconclusive; . = no result shown; ! = repeats disagree; [ ] = remark or other dose. Most compounds without a hit are left out; they make up all but 2.8% or so of the library. Unless noted, calls follow the shape of the dose curve; as a rule, active = well fitted curve in the direction sought with a large enough effect; inconclusive = small, poorly fitted or top-dose-only effect, or another doubt; inactive = no such curve, though single readings can be large; an effect the other way counts as inactive or inconclusive.

SMILES	POLB inh	WRN inhibitor	Pol iota inh	POLH inh	POLK inh	PI5P4Ka inh
CN(C)c1ccc(C(=C2C=CC(=[N+](C)C)C=C2)c2c(O)c(S(=O)(=O)[O-])cc3cc(S(=O)(=O)O)ccc23)cc1	.	.	?	.	8.91µM*	.
CCCOc1cccc(C2c3c(oc4ccc(F)cc4c3=O)C(=O)N2CCc2ccc(OC)cc2)c1 (centres undefined)	-2.9%	.	40.5%	-12.9%	5.8%	.
CCCCCC(=O)c1c(O)cc(OC)c(Cl)c1O	.	.	.	.	11.5%[60.1 µM]	.
COc1ccc(-c2cc(C(C)=O)c(C)n2CCC(=O)Nc2cc(Cl)ccc2C)cc1	-3.9%	.	-7.5%	-8.8%	-15.4%[60.1 µM]	.
COc1ccc(C)cc1NC(=O)COCc1cc(-c2ccc(F)cc2)on1	-2.1%	.	3.9%	-16.0%	-3.5%	.
Cc1ccc(C(=O)CC(SCC(=O)O)c2ccc([N+](=O)[O-])cc2)cc1 (centres undefined)	-7.4%	-12.2%	10µM*	-25.5%	3.0%	3.9
COc1cccc(=O)c2c(C)n(C)c(C)c12	25.1µM*	-28.4%	39.8µM*	?	?	-13.9
CC1=Nc2ccc(C)cc2/C1=C/c1c(N)n2c(S(=O)(=O)C(C)C)nsc2nc1=O	?	?	?	?	-16.4%	-85.3*
CCCn1c2ccccc2c2cnn(CC(=O)Nc3cc(OC)c(OC)c(OC)c3)c(=O)c21	-16.5%	.	-11.4%	-9.5%	-14.1%	.
CN(C)CCNC(=O)CN1C(=O)COc2ccc(S(=O)(=O)N3CCCC3)cc21	-1.0%	.	23.1%	-7.3%	-2.4%	.
O=c1[nH]c2c(-c3nc(-c4ccc(Cl)cc4)cs3)c(O)cn2c2ccccc12	.	.	-26.5%	.	-24.2%	.
Cc1cc(-c2nnc(SCC(=O)c3ccc(Cl)cc3)o2)no1	-13.3%	-10.0%	22.0%	-0.1%	-16.5%	0.0
CCn1c(CC(=O)Nc2ccccc2OC)nnc1SCC(=O)Nc1ccccc1F	35.9%	-1.0%[57.1 µM]	21.5%	-11.1%	12.9%	0.4
CCOc1cc(C2C(C#N)=C(N)Oc3n[nH]c(-c4ccccc4)c32)ccc1O (centres undefined)	36.7%	16.8%	25.1µM*	1.2%	-2.0%	?
O=C(N/N=C/c1cccnc1)c1ccc(NC(=O)c2ccc(Cl)cc2)cc1	2.3%	-0.6%	121.2%	-22.0%	0.0%	-12.6
COc1ccc(/C=C2/SC(=O)N(CCC(=O)Nc3ccc(S(=O)(=O)Nc4nccs4)cc3)C2=O)cc1	22.4µM*	?	?	31.6µM*	-12.0%	?
Cc1nc2ccccc2n1CCc1nc2c3ccccc3nc(SCC(=O)NCc3ccco3)n2n1	39.8µM*	-26.6%	?	?	-6.7%	7.9
COc1ccc(/C=C2\SC(=S)N(CCC(=O)Nc3ccc(O)cc3)C2=O)cc1	1.9%	4.4%	92.3%	-6.9%	-4.7%	-6.5
CCC(Sc1nc2ccccc2c2nc(CCn3cncc3C)nn12)C(=O)Nc1cccc(OC)c1 (centres undefined)	50.1µM*	.	23.1%	-14.3%	-3.5%[60.1 µM]	.
O=C(NCc1ccco1)c1cc(=O)c2ccccc2o1	-18.2%	1.6%	-12.4%	-2.8%	-8.6%	-1.3
COc1ccc(C2=Nn3c(nnc3-c3ccco3)SC2)cc1	-1.4%	-5.4%	-4.5%	-8.2%	5.3%	0.2
O=c1c2ccccc2nc2c3ccccc3c(NCCN3CCOCC3)nn12	39.8µM*	.	.	.	.	.
CCOC(=O)c1c(C)oc(=O)c(CC)c1O	.	-6.6%	.	-9.5%	.	4.5
O=c1[nH]c(CN2CCc3ccccc32)nc2scc(-c3cccs3)c12	39.8µM*	-16.8%	-7.7%	-4.1%	-19.2%	-11.2
Cc1ccc2c(nc3s/c(=C/c4cccs4)c(=O)n32)c1C	31.6µM*	-24.0%	?	20µM*	?	?
COc1cc(/C=C(/C#N)C(=O)Nc2ccccc2)ccc1OCc1ccc(C(=O)O)cc1	-3.5%	-13.8%[11.6 µM]	0.4%	79.4µM*	-4.0%	1.1
Cn1cc(C(=O)N/N=C/C2=C(N3CCOCC3)C(=C/c3ccc([N+](=O)[O-])cc3)/CC2)ccc1=O	.	-14.1%[57.1 µM]	50.1µM*	?	-33.5%	?
Cc1ccc2oc(-c3ccc(C)c(NC(=O)c4ccc(-c5ccccc5[N+](=O)[O-])o4)c3)nc2c1	17.6%	.	2.7%	-15.4%	2.9%	.
